# From PubChem BioAssay
# Sampled rows, rich in hits. Any-hit rate of the full collection: about 8%.
# FMDV antiviral: antivirals against foot and mouth disease virus; FMDV antiviral cell-based qHTS; Potency, µM (doses to about 57.9 µM), without a hit: at the top dose activity change, negative = inhibition, hits mostly inhibitors; 1.2% of 410,000 active; AID 1159524; calls by dose curve; tested in HEK293T cells; also: read-out not given here; potency is read from the fitted curve at half-maximal effect; % is scaled to controls: 0 for no effect and ±100 for the full control effect; nearly all actives have a fitted effect of over 45% in size
# Marburg entry inh: inhibitors of Marburg virus binding or cell entry. Marburg virus pseudotyped entry inhibition, cell reporter. Potency, µM (titrated, usually from 37.8 µM), inactives show at the top dose activity change, negative = inhibition, usual class: inhibitors. 1.8% of 300,000 active; calls by dose curve; tested in HEK293 cells; also: potency is read from the fitted curve at half-maximal effect; % is scaled to controls: 0 for no effect and ±100 for the full control effect
# HCV inh: blocks hepatitis C virus; Huh7.5.1 HCVcc-Cre infection, luciferase reporter, 44 h; Potency, µM (top dose mostly 41.8 µM), for the others: top-dose activity change, negative = inhibition, hits mostly inhibitors; 3.4% of 340,000 active; active = well fitted inhibition curve with a large enough effect; inconclusive = small, poorly fitted or top-dose-only effect, or another doubt; inactive = no such curve, though single readings can be large or run the other way; also: potency is read from the fitted curve at half-maximal effect; % is scaled to controls: 0 for no effect and ±100 for the full control effect
#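 Compounds are dispensed onto cells plated 4 h earlier at 1,000 per well, with HCVcc-Cre virus (about 0.5 moi) added next. Following 44 h of culture, luminescent signal is measured for 15 sec after 15 min with substrate at room temperature.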
# HCMV antiviral: inhibitors of human cytomegalovirus. HFF cells, HCMV-luciferase reporter, 72 h; hits give low values. 4.5% of 410,000 active. activity change, negative = inhibition, % at 57.5 µM; in the data active = activity change below about -60%; inconclusive = no clear call, values can overlap the other calls; inactive = above about -39%; also: % is scaled to controls: 0 for no effect and ±100 for the full control effect
#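 Cell-based, HFFs, 1000 cells/well, 16 h 37C; cpds in DMSO + HCMV-luc, MOI 1 PFU/cell; 72 h 37C; OneGlo luminescence after 5 min RT; norm. to buffer vs Salinomycin 10uM.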
# SARS PLP yeast: SARS-CoV PLP inhibition in yeast; S. cerevisiae expressing SARS-CoV PLpro, growth rescue; Potency, µM (top dose mostly 32.9 µM), for the others: top-dose activity, positive = growth rescue, hits mostly activators; 0.19% of 330,000 active; calls by dose curve; also: potency is read from the fitted curve at half-maximal effect; 0% is about no effect; nearly all actives have a fitted effect of over 55% in size
# LASV entry inh: Lassa virus entry inhibition | Potency, µM (titrated, usually from 37.9 µM), for inactives: at the highest dose activity change, negative = inhibition, hits mostly inhibitors | AID 540256 | Lassa virus pseudotype entry inhibition, cell reporter | 1.2% of 300,000 active; calls by dose curve; tested in HEK293 cells; also: potency is read from the fitted curve at half-maximal effect; % is scaled to controls: 0 for no effect and ±100 for the full control effect; nearly all actives have a fitted effect of over 50% in size
# Active calls of the source: *; ? = inconclusive; · = no result shown; [ ] = another dose, or the depositor's remark.
SMILES,FMDV antiviral,Marburg entry inh,HCV inh,HCMV antiviral,SARS PLP yeast,LASV entry inh
Cc1ccc(-c2cccc(CN3CCN(C4CCN(C(C)C)CC4)C(CCO)C3)c2)o1 (stereo not drawn),-8%,·,5µM*,12,1%,·
CCOC(=O)c1c(NC(=O)c2cc3nc(-c4ccccc4)cc(C(F)(F)F)n3n2)sc2c1CCC(C)C2 (stereo not drawn),3%,·,·,6,·,1%[46.1 µM]
CCOc1ccc(CCNC(=O)CCN2N=C(c3ccc(OC)cc3)CCC2=O)cc1OCC,-25%,·,·,?,·,?
C=CC[C@@H]1C=C[C@@H](ON=C2[C@H]3CCn4c(=O)n(-c5ccccc5)c(=O)n4[C@@H]3[C@H](O)[C@@H]3O[C@H]23)[C@@H](CO)O1,·,-22%[14.2 µM],·,·,·,·
COc1ccc(-c2nc(NC(C)=O)sc2-c2ccccc2)cc1,-6%,-17%[46.1 µM],10µM*,-4,0%,?
Cn1nc(C(=O)N2CCCC2)c2ccccc2c1=O,0%,?,19%,33,4%,-9%
N#Cc1ccc2c(c1)nc1ccccn12,22%,12%[46.1 µM],5%,?,-4%,-2%
Cc1cccc(CN2CCN(CC(=O)NCCc3ccc(Cl)cc3)C2=O)c1,9%,-8%[46.1 µM],·,-12,·,?
Cc1ccc(-n2ncc(C(=O)NCCCN3CCN(C)CC3)c2C2CCN(C(=O)OC(C)(C)C)CC2)cc1,-4%,·,·,?,·,-29%[46.1 µM]
Cc1ccccc1-c1noc(-c2ccc(N3CCCC3)c([N+](=O)[O-])c2)n1,-32%,5%[46.1 µM],·,-69*,·,11%[46.1 µM]
CCCNC(=O)c1ccccc1NS(=O)(=O)c1ccc(OC)c(OC)c1,21%,?,20%,-4,3%,-4%
CCc1ccc(NC(=O)c2sc(-n3nc(C)c(Cc4ccc(OC)cc4)c3C)nc2C)cc1,-29%,?,·,48,·,12%[46.1 µM]
Cc1cccc(OCC(=O)Nc2ccc3nc(Nc4cccc(Cl)c4)cc(C)c3c2)c1,-2%,·,·,-63*,·,-18%[46.1 µM]
CN1CCN(c2ncc3nc(CCc4ccccc4)c(=O)n(C4CC4)c3n2)CC1,-10%,·,·,·,·,·
C[C@@]12CCCO[C@@]13C=CC(=O)C=C3CCC2,·,·,·,17,·,·
COc1ccc(-n2nc3ccc(NC(=O)c4c(OC)cccc4OC)cc3n2)cc1,16%,?,·,52,·,-15%[46.1 µM]
CCCc1cc(=O)n2nc(N3CCC(C(=O)N4CCN(c5cccc(OC)c5)CC4)CC3)sc2n1,?,·,?,-70*,-7%,·
Oc1c(C(c2ccccn2)N2CCCCC2)cc(Cl)c2cccnc12 (stereo not drawn),-28%,·,10µM*,44,-25%,·
Cc1ccc(-n2nc3c(N4CCC(C(=O)NC5CCCCC5)CC4)nnc(C)c3c2C)cc1,-9%,·,·,-8,·,16%[46.1 µM]
Cc1ccc(-n2ncc(C(=O)N3CCN(C4CCCCC4)CC3)c2C2CCN(C(=O)OC(C)(C)C)CC2)cc1C,?,·,·,0,·,2µM*
Cc1ccc(C)c(NC(=O)N2CCN(C(=O)c3nsc4ccccc34)CC2)c1,?,·,·,?,·,-7%[46.1 µM]
CC(C)CNC(=O)N1c2ccccc2Sc2ccccc21,-10%,?,-2%,-23,1%,?
Cc1c(Cl)cccc1Nc1nc(NCCO)c2ccccc2n1,-11%,7.9µM*,10%,7,-7%,?
O=C(NC1CCCC1)c1ccc(Cl)c(S(=O)(=O)N2CCCCC2)c1,-13%,-5%,35µM*,-40,0%,-4%
CCC(=O)c1cn(CC(=O)Nc2c(C)cccc2C)c2ccccc12,-19%,·,-8%,11,0%,·
SMILES,FMDV antiviral,Marburg entry inh,HCV inh,HCMV antiviral,SARS PLP yeast,LASV entry inh
Cc1ccccc1N(C(=O)CCCC(=O)Nc1ccccn1)C(C(=O)NC1CCCC1)c1ccc(O)cc1 (stereo not drawn),90%,-30%[46.1 µM],4%,32,2%,?
CCn1cc([N+](=O)[O-])c(C(=O)N2N=C(c3ccc(OC)cc3OC)CC2c2ccccc2O)n1 (stereo not drawn),-7%,-12%,-7%,24,?,?
CCOC(=O)N1CCC(NCCNC(=O)c2cccs2)CC1,-20%,0%,27%,-16,8%,-23%
O=S(=O)(c1ccc(Br)cc1)N1CCN=C1SCc1cccnc1,-9%,·,14%,-69*,-2%,·
N#Cc1cc(Oc2ccc3ccccc3c2)c(-n2nnc3ccccc32)cc1C#N,-14%,?,-30%,-65*,7%,-14%
COc1ccc(N2CCN(CCCNC(=O)c3ccc4nc(Cc5ccccc5)oc4c3)CC2)cc1,25µM*,·,·,-60*,·,?
CCN1C(=O)C(CC(=O)Nc2ccc(OC)cc2)N(CCCN2CCN(c3ccc(OC)cc3)CC2)C1=S (stereo not drawn),-20%,?,11µM*,-7,4%,?
CC(C)=CCN1C(=O)[C@]2(O[C@H](COc3ccccc3)CC3=CCCC32)c2c(Br)cccc21 (stereo partly drawn),·,-17%[14.2 µM],·,·,·,·
Cc1cc(N2CCN(C(=O)c3ccco3)CC2)n2nc(-c3cccc(Cl)c3)cc2n1,?,16µM*,10µM*,-101*,-4%,26µM*
COC(=O)c1cc(=O)n(Cc2ccco2)c(=Nc2ccc(F)c(Cl)c2)s1,?,·,?,-29,-6%,·
CCOc1ccccc1NC(=O)c1ccc(CN2CCc3ccccc3C2)cc1,-11%,3%,?,1,-6%,3%
CSc1ccc(Cn2c(C)c(C(=O)NCc3ccc4c(c3)OCCO4)sc2=O)cc1,?,·,·,-74*,·,·
O=C(N/N=C/c1cc(O)ccc1[N+](=O)[O-])c1ccc2c(c1)OCCO2,?,?,13%,31,9%,5µM*
COc1cc(/C=C/C(=O)c2ccc(Cl)s2)cc(OC)c1O,13µM*,?,13µM*,·,-29%,?
COc1ccc(-n2nc(C(=O)N3CCN(c4ccccc4OC)CC3)c3c4ccccc4n(C)c3c2=O)cc1Cl,-21%,21%[46.1 µM],·,19,·,4%[46.1 µM]
O=S(=O)(c1cccc(F)c1)N1CCC(Oc2ccc(-n3cnnn3)cc2)CC1,?,-14%[46.1 µM],·,-96*,·,1%[46.1 µM]
Cc1cccc2c(C(=O)N3CCN(C(=O)c4ccco4)CC3)cc(-c3cccc(Br)c3)nc12,18µM*,?,?,-64*,-4%,?
Cn1nc(-c2ccccc2F)c2cc(C(=O)Nc3ccc4c(c3)OCCO4)sc21,-14%,?,-59%,114,-7%,?
COc1ccc(-n2cc(-c3ccccc3)[n+]3c2CCCCC3)cc1,?,?,?,-90*,2%,?
COC(=O)[C@H]1C(=O)C[C@@](C)(O)[C@@H](C(=O)OC)[C@@H]1c1ccccc1F,·,-11%[46.1 µM],·,·,·,·
NS(=O)(=O)c1ccc(CCN2C(=O)/C(=C\c3ccc(Cl)cc3)SC2=S)cc1,-13%,?,?,-101*,0%,?
CSc1nsc(SC)c1C(=O)Nc1ccc(C(C)(C)C)cc1,13%,11µM*,6%,53,-2%,9%[46.1 µM]
Cc1cccc(/C=N/NC(=O)Cc2ccc(Cl)cc2)c1O,15%,·,13µM*,-89*,8%,·
CN1C[C@@H]2[C@@H]3C(=O)N(Cc4ccccc4)C(=O)[C@@H]3[C@](Cc3ccccc3)(C1=O)N2C(=O)c1ccc(C(C)(C)C)cc1,?,·,?,-98*,·,·
CCc1ccc(-c2nc(CS(=O)CC(=O)NCCc3ccc(Cl)cc3)c(C)o2)cc1 (stereo not drawn),-6%,·,·,-3,·,4%[46.1 µM]
NS(=O)(=O)c1ccc(NC(=O)c2ccc3c(c2)CCN3S(=O)(=O)c2ccccc2)cc1,-30%,-3%[46.1 µM],32µM*,?,-10%,-15%[46.1 µM]
